This note sets out measurements from PubChem BioAssay (Tox21).

A short description of assay [1]: qHTS assay for small molecule agonists of the p53 signaling pathway (AID 651631; calls by dose curve; note: nearly all actives have a fitted effect of over 15% in size). In short, it runs like this: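 Read-out is beta-lactamase FRET fluorescence measured 2 h after substrate addition at room temperature, in HCT-116 cells with a p53 response element-driven reporter exposed to compounds for 16 h at 37 °C.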
A general note: In qHTS, concentration-response curves come from the screen itself.

A short description of assay [2]: qHTS assay for small molecules that induce genotoxicity in human embryonic kidney cells expressing luciferase-tagged ATAD5 (AID 651632). Note: nearly all actives have a fitted effect of over 15% in size. In outline: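 Luminescence read-out: after 16 hr compound exposure at 37C, ATAD5-luciferase HEK293T cells received Amplite, 30 min RT, then CCD imaging. A rise in signal marks genotoxic stress.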
Assay [3] in a line: qHTS assay for small molecule agonists of the p53 signaling pathway - cell viability (AID 651633; calls by dose curve;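 note: p53RE-bla HCT reporter cells with a stable beta-lactamase p53 reporter; series mostly up to about 83 µM; nearly all actives have a fitted effect of over 30% in size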). In short, it runs like this: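 p53RE-bla cells were treated with compound for 16 hours at 37 C. Cytotoxicity was then measured as CellTiter-Glo luminescence after 30 min at room temperature.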
Assay [4] in a line: qHTS assay for small molecules that induce genotoxicity in human embryonic kidney cells expressing luciferase-tagged ATAD5 - cell viability (AID 651634; calls by dose curve; note: nearly all actives have a fitted effect of over 25% in size). In short, it runs like this: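 HEK293T ATAD5-luc cells, 2,000/well; compound 15.5 hr, 37C/5% CO2; CellTiter-Fluor 30 min, 37C; fluorescence read.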
Assay [5] in a line: qHTS assay for small molecule disruptors of the mitochondrial membrane potential - cell viability (AID 720634; calls by dose curve;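 note: human HepG2 liver cancer cells; series mostly up to about 83 µM; nearly all actives have a fitted effect of over 20% in size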). In short, it runs like this: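 Luminescence from CellTiter-Glo (ATP content) gave viability in HepG2 cells, read in the same wells as the MMP dye assay after 1 hr compound exposure at 37 C.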
Assay [6] in a line: qHTS assay for small molecule disruptors of the mitochondrial membrane potential (AID 720635). Note: potency is the fitted concentration of half-maximal effect. In outline: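 HepG2 cells exposed to compound 1 hr at 37C, then Mito-MPS dye 30 min. Ratio read of aggregate (540/590 nm) versus monomer (490/535 nm) fluorescence.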
Assay [7] is described as follows: qHTS assay to test for compound auto fluorescence at 590 nm (red) in HepG2 cells (AID 720674). In outline:
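Fluorescence at 590 nm emission following 540 nm excitation was recorded from HepG2 wells one hour after compound transfer, with DMSO-only wells as vehicle and Rose Bengal sodium equivalency as the scale.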

Assay [8] in a line: qHTS assay to test for compound auto fluorescence at 535 nm (green) in HepG2 cells (AID 720675).
Assay [9] can be described thus: qHTS assay to test for compound auto fluorescence at 460 nm (blue) in HEK293 cells (AID 720678). In outline:
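Cells were seeded and left to adhere for 4-5 hr at 37C. Compounds were then pin-transferred. After an overnight incubation at 37C under 5% CO2, intrinsic fluorescence at 405/460 nm was measured and referenced to triamterene.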

Assay [10] is described as follows: qHTS assay to test for compound auto fluorescence at 590 nm (red) in HEK293 cells (AID 720679). In short, it runs like this:
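Each well held 2,000 HEK293 cells in medium containing 10% dialyzed FBS. Following 4-5 hr attachment at 37C, 23 nL test compound or DMSO was added; plates sat overnight, and red fluorescence (540/590nm) was recorded.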

Unmarked numbers belong to inactive results. Results filed as inconclusive are left out. Activity calls are given as the source filed them. Unless noted, calls come from the whole dose curve; as a rule, active = well fitted curve in the direction sought with a large enough effect in the repeat runs; inconclusive = weak or mixed curves; inactive = no such curve, though single readings can be large; an effect the other way counts as inactive or inconclusive.

For `CC(=O)[C@H]1CC[C@H]2[C@@H]3CC[C@H]4C[C@H](O)CC[C@]4(C)[C@H]3C(=O)C[C@]12C`, the Potency result in assay [1], in assay [2], in assay [3], in assay [4], in assay [5] and in assay [6] was “inactive” in each case. In addition, the call in [7], in assay [8], in [9] and in assay [10] was inactive.

Take `ClC(Cl)(Cl)C(Cl)(Cl)Cl`: the Potency result in assay [1], in assay [2], in assay [3], in assay [4], in assay [5] and in [6] was “inactive” in each case. For the same compound, the call in assay [7] and in assay [10] was inactive.

In the case of `CC(N)=S`, the Potency entry in assay [1], in [2], in assay [3], in assay [4], in [5] and in assay [6] was “inactive” in each case. Moreover, the compound was classed as inactive in [7], in assay [8], in assay [9] and in [10].

In the case of `C=C(C)CN(CC)c1c([N+](=O)[O-])cc(C(F)(F)F)cc1[N+](=O)[O-]`, the Potency result in assay [1], in assay [2], in assay [3], in assay [4] and in [5] was “inactive” each time. The Potency in assay [6] is 30.6 µM (active). The compound was called inactive in assay [7], in [8] and in [9].

`COc1cc(OC)nc(Oc2cccc(Oc3nc(OC)cc(OC)n3)c2C(=O)O)n1`: the Potency entry in assay [1], in assay [2], in [3], in assay [4] and in [5] was “inactive” throughout. Further, the compound was classed as inactive in assay [7], in [8], in [9] and in assay [10].

As to `CC(C)NCC(O)c1ccc(N)c(C#N)c1` (configuration not stated), the Potency entry in [1], in assay [2], in [3], in [4], in assay [5] and in assay [6] was “inactive” in each case. In addition, the outcome in [7], in [8] and in [9] was inactive.

As to `CNC(=O)Oc1ccc(N(C)C)c(C)c1`, the Potency result in assay [1], in assay [2], in [3], in assay [4] and in assay [5] was “inactive” in each case. For the same compound, the outcome in [7], in assay [8], in [9] and in [10] was inactive.

Take `C[N+](=O)[O-]`: the Potency entry in assay [1], in assay [2], in [3], in assay [4], in assay [5] and in assay [6] was “inactive” in each case. Moreover, the result in assay [7], in assay [8], in [9] and in [10] was inactive.

`CCOC(=O)CP(=O)(OCC)OCC`: the Potency entry in assay [1], in [2], in assay [3], in [4] and in assay [5] was “inactive” throughout. For the same compound, the call in [7], in [8], in [9] and in [10] was inactive.

`COc1cc2c(cc1OC)[C@@]13CCN4CC5=CCO[C@H]6CC(=O)N2[C@H]1[C@H]6[C@H]5C[C@H]43`: the Potency entry in assay [1], in assay [2], in [3], in assay [4] and in [5] was “inactive” each time. Besides, the compound was classed as inactive in [9] and in assay [10].

`CSc1ccc(C(=O)C(C)(C)N2CCOCC2)cc1`: the Potency result in assay [1], in [2], in assay [3], in assay [4] and in assay [5] was “inactive” throughout. Also, the outcome in assay [7], in assay [8], in [9] and in [10] was inactive.

In the case of `Cc1nc(N)nc(N)n1`, the Potency result in assay [1], in assay [2], in [3], in assay [4] and in [5] was “inactive” throughout. Also, the compound was called inactive in assay [8] and in [9].

For the compound `ClC(Br)Br`, the Potency result in assay [1], in assay [2], in [3], in assay [4] and in assay [5] was “inactive” each time. Besides, the compound was called inactive in [7], in [8], in assay [9] and in [10].

Take `CC(=O)CC(c1ccc(Cl)cc1)c1c(O)c2ccccc2oc1=O` (configuration not stated): the Potency entry in [1], in assay [2], in assay [3] and in [5] was “inactive” each time. In assay [6], the Potency was 32.1 µM (active). Further, the result in assay [7], in [8], in assay [9] and in [10] was inactive.

Regarding `C#C[C@]1(O)C=C[C@H]2[C@@H]3CCC4=CC(=O)CC[C@@H]4[C@H]3CC[C@@]21CC`, the Potency entry in [1], in [2], in assay [3], in [4] and in assay [5] was “inactive” each time. Further, the outcome in assay [7], in assay [8] and in [10] was inactive.

`O=c1oc2ccccc2c(O)c1C1CCCc2ccccc21` (configuration not stated): the Potency entry in assay [1], in [2], in assay [3] and in assay [4] was “inactive” throughout. Further, the Potency in [6] was 13.7 µM (active). Besides, the compound was classed as inactive in assay [7], in assay [8], in [9] and in assay [10].

As to `Cc1cnc[nH]1`, the Potency entry in assay [1], in assay [2], in [3], in assay [4] and in assay [5] was “inactive” in each case. In addition, the outcome in [7], in assay [8] and in [10] was inactive.

In the case of `CCC(=O)c1ccccc1`, the Potency entry in [1], in assay [2], in [3], in assay [4] and in assay [5] was “inactive” throughout. Also, the outcome in [7], in assay [8], in assay [9] and in assay [10] was inactive.

On to `CCCCC(=O)Cl`, for which the Potency result in [1], in [2], in assay [3], in [5] and in [6] was “inactive” throughout. The result in assay [7], in [8], in assay [9] and in assay [10] was inactive.

For the compound `ClCC(Cl)Cl`, the Potency entry in assay [1], in assay [2], in [3], in assay [5] and in assay [6] was “inactive” in each case. The outcome in assay [7], in assay [8], in assay [9] and in assay [10] was inactive.

In the case of `CCC(C)n1c(=O)[nH]c(C)c(Br)c1=O` (configuration not stated), the Potency entry in assay [1], in assay [2], in assay [3], in assay [4] and in [5] was “inactive” in each case. For the same compound, the call in [7], in assay [8], in assay [9] and in assay [10] was inactive.

Consider `CN1CCC(O)(c2ccc(F)cc2)C(C(=O)c2ccc(F)cc2)C1` (configuration not stated), for which the Potency entry in [1], in assay [2], in assay [3], in [4] and in assay [5] was “inactive” throughout. Also, the result in assay [8] and in [9] was inactive.

Consider `N#CC(Cl)(Cl)Cl`, for which the Potency result in [1], in assay [2], in [3], in [4] and in [5] was “inactive” throughout. Besides, the compound was classed as inactive in assay [7], in assay [8], in assay [9] and in [10].

Regarding `Cc1cc(C)nc(Nc2ccccc2)n1`, the Potency entry in assay [1], in assay [2], in assay [3], in [4] and in [5] was “inactive” in each case. Further, the call in [7], in assay [9] and in assay [10] was inactive.

Consider `N#CCCC#N`, for which the Potency entry in [1], in assay [2], in assay [3] and in assay [4] was “inactive” in each case. Besides, the outcome in [7], in assay [8] and in assay [9] was inactive.

Consider `CNC(=O)Oc1ccccc1C1OCCO1`, for which the Potency entry in [1], in assay [2], in assay [3], in [4] and in assay [5] was “inactive” each time. The call in [7], in assay [8] and in [10] was inactive.

Consider `CC(C)COP(=O)(OCC(C)C)OCC(C)C`, for which the Potency entry in assay [1], in [2], in assay [3], in [4] and in [5] was “inactive” throughout. For the same compound, the compound was classed as inactive in [7], in [8] and in assay [10].
